Assay outcomes deposited in PubChem BioAssay by National Center for Advancing Translational Sciences (NCATS).
NPSR antag = qHTS Assay for Antagonists of the Neuropeptide S Receptor: cAMP Signal Transduction | CHO-NPSR cells, cAMP TR-FRET, antagonist mode | Potency, µM (top dose mostly 38.3 µM), hits mostly inhibitors | hit rate 1% among 220,000 | AID 1461, 2008; active means well fitted curve in the direction sought with a large enough effect; inconclusive means small, poorly fitted or top-dose-only effect, or another doubt; inactive means no such curve, though single readings can be large; an effect the other way counts as inactive or inconclusive; further: nearly all actives have a fitted effect of over 50% in size
Target sequence (Q6W5P4 whole entry, looked up): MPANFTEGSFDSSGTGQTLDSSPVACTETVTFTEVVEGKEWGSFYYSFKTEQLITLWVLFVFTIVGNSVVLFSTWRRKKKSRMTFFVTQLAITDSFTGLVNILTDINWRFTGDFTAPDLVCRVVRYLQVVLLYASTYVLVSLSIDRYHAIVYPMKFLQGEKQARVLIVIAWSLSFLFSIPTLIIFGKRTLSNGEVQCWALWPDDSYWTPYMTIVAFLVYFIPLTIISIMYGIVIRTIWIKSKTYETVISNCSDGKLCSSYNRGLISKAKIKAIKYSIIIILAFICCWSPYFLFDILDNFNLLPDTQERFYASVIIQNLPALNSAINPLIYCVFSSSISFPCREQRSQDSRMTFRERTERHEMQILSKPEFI
JMJD2E inh = qHTS Assay for Inhibitors of Human Jumonji Domain Containing 2E (JMJD2E) | JMJD2E catalytic domain, FDH-coupled NADH fluorescence (FDH is formaldehyde dehydrogenase) | Potency, µM (doses to about 57.1 µM), most hits filed as inhibitors | hit rate 1.6% among 230,000 | AID 2147, 2009; further: nearly all actives have a fitted effect of over 50% in size
Target sequence (B2RXH2 1-337 limits assumed): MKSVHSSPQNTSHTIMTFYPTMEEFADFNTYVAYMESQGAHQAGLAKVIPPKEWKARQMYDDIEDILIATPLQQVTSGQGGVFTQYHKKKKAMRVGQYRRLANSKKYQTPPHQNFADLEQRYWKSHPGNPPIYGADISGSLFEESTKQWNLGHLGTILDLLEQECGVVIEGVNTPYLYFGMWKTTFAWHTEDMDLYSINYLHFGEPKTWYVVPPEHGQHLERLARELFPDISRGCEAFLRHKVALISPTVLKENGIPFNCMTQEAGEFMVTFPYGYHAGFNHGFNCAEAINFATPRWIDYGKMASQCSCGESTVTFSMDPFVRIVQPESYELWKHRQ
RGS12 GoLoco inh = qHTS Assay for Inhibitors of RGS12 GoLoco Motif Activity (Red Fluorophore); Gai1:RGS12 GoLoco peptide FP, rhodamine, 10 min; Guanine nucleotide-binding protein G(i) subunit alpha-1 (Homo sapiens), P63096; Potency, µM (top dose mostly 61.6 µM), hits mostly inhibitors; hit rate 0.44% among 230,000; AID 880, 2007; active means well fitted inhibition curve with a large enough effect, not every such curve was filed as active; inactive means no such curve, though single readings can be large or run the other way; further: nearly all actives have a fitted effect of over 30% in size
Sfp PPTase inh = qHTS Assay for Inhibitors of Bacillus subtilis Sfp phosphopantetheinyl transferase (PPTase). 4'-phosphopantetheinyl transferase ffp (Bacillus subtilis), Q9F4F7. AID 1490, 2009. hit rate 3.5% among 310,000. Potency, µM, hits mostly inhibitors. Biochemical Sfp PPTase activity, qHTS; active means well fitted curve in the direction sought with a large enough effect; inconclusive means small, poorly fitted or top-dose-only effect, or another doubt; inactive means no such curve, though single readings can be large; an effect the other way counts as inactive or inconclusive;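 further: the enzyme is Sfp with the accession as filed and its product quenches rhodamine fluorescence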
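With Hepes-Na pH 7.6 buffer containing 10 mM MgCl2, Sfp (15 nM) modified BHQ-2-YbbR (12.5 uM) using rhodamine-CoA (5 uM). Two reads 30 minutes apart at 525/598 nm yielded each well's rate.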
FBPA coupling cs = qHTS Assay for Inhibitors of Fructose-1,6-bisphosphate Aldolase from Giardia Lamblia: Coupling assay counterscreen. coupling enzyme system counterscreen, AmpLite Red fluorescence. activity change, negative = inhibition, % at 58.2 µM, hits read low. hit rate 0.67% among 290,000. AID 2472, 2010; in the data active means activity change below about -30%
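Final compound at 57.5 uM, incubated 10 min at RT with coupling enzyme reagent (glyceraldehyde-3-phosphate), then 20 min with substrate and AmpLite Red detection. Fluorescence read at 525/598 nm; tests interference with the coupling assay, not aldolase inhibition.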
ALDH1A1 block = qHTS Assay for Inhibitors of Aldehyde Dehydrogenase 1 (ALDH1A1). Aldehyde dehydrogenase 1A1 (Homo sapiens), P00352. Purified ALDH1A1, NADH fluorescence, propionaldehyde substrate. Potency, µM (series often up to 75.3 µM), actives largely listed as inhibitors. hit rate 7.3% among 220,000
Numbers stand for hits; 0 = inactive; ? = inconclusive; - = no result given; [ ] = dose if it differs, or a comment. Rows were chosen to be rich in hits. Some 8.5% of all compounds tested hit in one or more screens of this group. Unless noted, the call rests on the fitted dose curve; in most records, active means well fitted inhibition curve with a large enough effect (not every such curve was filed as active); inconclusive means small, poorly fitted or top-dose-only effect, or another doubt; inactive means no such curve, though single readings can be large or run the other way.

SMILES	NPSR antag	JMJD2E inh	RGS12 GoLoco inh	Sfp PPTase inh	FBPA coupling cs	ALDH1A1 block
Cc1cc(C)c(C)c(S(=O)(=O)NCc2ccc(C(=O)N3CCN(C)CC3)cc2)c1C	-	-	-	0	-	-
c1ccc2oc(-c3ccc(Nc4nc(N5CCCC5)nc(N5CCOCC5)n4)cc3)nc2c1	0	?	0	0	0	?
CC(=O)Nc1ccc(C(=O)CSc2nccc(=O)[nH]2)cc1	0	0	0	0	0	0
COc1ccccc1-c1nc(N(C)C)c2ccccc2n1	-	-	0	0	0	0
COc1cc(C)c(Cl)cc1S(=O)(=O)NC1CC(C)(C)NC(C)(C)C1	0	0	0	0	0	0
CCOC(=O)c1cccc(NC(=O)/C=C/c2cccc([N+](=O)[O-])c2)c1	0	0	0	0	0	0
O=C(Cc1ccccc1)NCc1ccc2c(c1)OCO2	0	0	0	0	0	0
COc1cccc(NC(=O)C(OC(=O)c2ccc([N+](=O)[O-])o2)c2ccccc2)c1 (stereo not drawn)	0	0	0	0	0	22µM
O=C(O)c1ccc2c(c1)S(=O)(=O)c1ccccc1C2=O	-	-	-	0	0	-
COc1ccc(CC(=O)Nc2ccc(-c3nnc(-c4ccccc4)o3)cc2)cc1OC	?	?	0	0	0	3.55µM
COC(=O)c1c(NC(C)=O)sc2c1CCCCC2	0	0	0	56µM	0	16µM
O=C1CCCC=C1[C@H](O)c1ccc([N+](=O)[O-])cc1	-	-	-	0	0	0[13.5 µM]
O=C(c1ccccc1)N1CCN(C(=S)NCc2ccc3c(c2)OCO3)CC1	0	0	0	0	0	17.8µM
COc1ccc(CCNC(=O)COC(=O)Cn2cnc3ccccc32)cc1OC	0	0	0	0	0	?
COC(=O)c1c(NC(=O)c2ccccc2)sc(C(=O)c2ccccc2)c1C	0	0	0	0	0	14.1µM
Cc1cc(/C=N/NC(N)=S)c(C)n1-c1ccc(Cl)cc1	0	0	0	0	0	32µM
O=C(NCc1ccccn1)c1cn(-c2ccccc2)nc1-c1ccc(Cl)cc1	0	0	0	0	0	?
COc1cccc(CNC(=O)CCS(=O)(=O)c2cc3c(cc2C)NC(=O)CO3)c1	-	-	-	0	0	-
COc1cc(/C=N/n2cc(-c3ccccc3)[nH]c2=S)cc(OC)c1O	0	?	0	20µM	0	-
O=C1C(=O)N(CNc2ccccn2)c2ccccc21	?	0	0	0	-	3.2µM
O=C(O)/C(=C/c1ccco1)NC(=O)c1ccc(Br)o1	-	-	-	0	0	-
COc1cccc(Nc2nc(-c3ccc4c(c3)OCCO4)cs2)c1	0	0	0	0	0	?
CCOc1ccc(N2CC(C(=O)Nc3nnc(Cc4ccc(OC)cc4)s3)CC2=O)cc1 (stereo not drawn)	-	-	-	0	0	-
Cc1ccc(S(=O)(=O)N(CC(=O)O)c2cccc(Cl)c2)cc1	-	-	-	-	-	0
CCN(CC)c1ccc(/C=N/Nc2cccc(C)c2)c(O)c1	0	?	0	?	0	10µM
SMILES	NPSR antag	JMJD2E inh	RGS12 GoLoco inh	Sfp PPTase inh	FBPA coupling cs	ALDH1A1 block
COCCCNC(=S)N1CCN(c2ccc([N+](=O)[O-])cc2)CC1	0	0	0	0	0	28µM
Cc1noc(C)c1CSc1ccccc1C(=O)Nc1nccs1	0	0	0	0	0	18.9µM
CCNC(=O)c1c(N)sc2c1CCCCC2	0	?	0	35.5µM	0	28.2µM
COc1ccccc1NC(=O)Cn1c(=O)sc2ccccc21	0	0	0	0	0	0
O=C(NC(=S)NC(=O)c1ccccc1F)c1ccccc1F	0	0	0	50µM	0	2µM
COc1cc2ccccc2cc1C(=O)NC(=S)Nc1cc(C(=O)O)ccc1C	0	0	0	0	0	0
C/C(=N\NC(=O)c1ccc(OC2OCCOC2Oc2ccc(C(=O)N/N=C(\C)c3ccncc3)cc2)cc1)c1ccncc1 (stereo not drawn)	0	0	0	0	0	?
COc1ccc(N2C(=O)CC(N3CCOCC3)C2=O)cc1 (stereo not drawn)	0	0	0	0	0	25.1µM
COCCN(C)Cc1cn(-c2ccc(F)cc2F)nc1-c1ccccc1C	0	0	0	89µM	0	25µM
NC(=O)C1CCN(CC(=O)Nc2ccccc2N2CCOCC2)CC1	0	0	0	0	0	-
O=C(NC(=S)Nc1ccc2c(c1)OCCO2)c1ccccc1F	0	0	0	0	0	?
COCCn1cnnc1SCC(=O)Nc1cccc(S(=O)(=O)N(C)c2ccccc2)c1	0	0	0	?	0	5.6µM
COc1cc2cc(CN(CCCN3CCOCC3)Cc3nnnn3Cc3ccccc3)c(=O)[nH]c2cc1OC	?	?	0	0	0	?
CCCC/C=C/[C@H](c1ccccc1)[C@H](CO)Cc1cnc2ccccc2c1	-	-	-	0	0	-
O=C1CC(Sc2ncccn2)C(=O)N1c1ccccc1 (stereo not drawn)	0	0	0	0	0	22µM
CCN(C(=O)CCS(=O)(=O)c1ccc(Br)cc1)c1ccc2c(c1)OCO2	0	0	0	0	0	16µM
Cc1ccc(C)n1-n1cnc2scc(-c3cccs3)c2c1=O	0	0	0	0	0	?
Cc1cc(C)cc(NC(=O)CSc2nc(CSc3ccc(Cl)cc3)cc(=O)[nH]2)c1	0	0	0	0	0	-
COCc1nnc(NC(=O)CSc2ccc(C)cc2)s1	0	0	0	0	0	20µM
CC(C)(C)C1C/C(=C/c2ccccn2)C(=O)/C(=C/c2ccccn2)C1 (stereo not drawn)	2µM	0	0	?	0	?
COc1ccccc1NC(=S)Nc1ccc2cn[nH]c2c1	0	0	0	0	0	0
CCOC(=O)/C(C#N)=C1\CC2CCC1(C)C2(C)C (stereo not drawn)	0	0	0	40µM	0	13µM
COc1cccc(/C=N/Nc2snc(SC)c2C#N)c1	0	0	0	56µM	0	?
CC1OC(OCC2OC(Oc3cc(O)c4c(c3)OC(c3ccc(O)cc3)CC4=O)C(O)C(O)C2O)C(O)C(O)C1O (stereo not drawn)	-	-	-	0	0	-
COc1cc(CNc2ccc(N3CCN(C(C)=O)CC3)cc2)ccc1OCc1ccccc1	0	16µM	0	0	0	18µM
Cc1cccc(CSc2nc3[nH]ncc3c(=O)[nH]2)c1	0	0	0	0	0	8.91µM
COc1ccc(N2CCN(C(=O)c3ccc(CS(=O)(=O)c4ccc(OC)cc4)o3)CC2)cc1	0	0	0	0	0	0
